Source: PubChem BioAssay (National Center for Advancing Translational Sciences (NCATS))
Hits are enriched below; roughly 9.5% of the tested compounds scored in any of these assays.
Tau FP inhib: tau fibrillization inhibition (FP); P10636; K18 P301L tau heparin fibrillization, Alexa594 FP, 6 h; Potency, µM (highest dose often 57.7 µM), for inactives: top-dose activity, negative = inhibition, actives largely listed as inhibitors; 280,000 compounds, 0.39% hits; AID 1468; note: nearly all actives have a fitted effect of over 55% in size
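Heparin (20 uM) drove fibril formation of recombinant tau K18 P301L, 15 uM unlabeled with 0.24 uM Alexa 594 label, for 6 hr at 37 C in 100 mM sodium acetate pH 7. Fluorescence polarization (555/632 nm) read 1 hr after 30 uM ThT.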
Tau ThT inhib: tau fibrillization inhibition (ThT binding); recombinant tau K18 P301L, heparin-induced fibrillization, ThT fluorescence; Potency, µM (doses to about 57.4 µM), without a hit: at the top dose activity, negative = inhibition, hits mostly inhibitors; 270,000 compounds, 2.1% hits; note: nearly all actives have a fitted effect of over 55% in size
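Tau K18 P301L fragment (15 uM unlabeled plus 0.24 uM Alexa 594-labeled) in 100 mM sodium acetate pH 7 with compound, fibrillization induced by 20 uM heparin for 6 hr at 37 C. Thioflavin T (30 uM) added, fluorescence read after 1 hr (ex 450, em 510 nm).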
Tau fluor counter: counter-screen for tau fibril formation inhibitors. Potency, µM (highest dose often 57.7 µM), inactives show at the top dose activity change, negative = decrease. tau K18 P301L (four-repeat tau fragment) Alexa594 fluorescence, heparin fibrillization. AID 1463. 280,000 compounds, 0.93% hits; note: nearly all actives have a fitted effect of over 55% in size
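Human K18 P301L tau (15 uM unlabeled plus 0.24 uM Alexa 594-labeled, final) in 100 mM sodium acetate pH 7 was mixed with compound and 20 uM heparin and incubated 6 hr at 37 C.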
HPGD inh: blocks human HPGD enzyme activity. P15428. purified HPGD, NADH fluorescence kinetic, PGE2 substrate. Potency, µM, for the others: at the top dose activity change, negative = inhibition, hits mostly inhibitors. 150,000 compounds, 4.3% hits. AID 894; active = well fitted inhibition curve with a large enough effect, not every such curve was filed as active; inconclusive = small, poorly fitted or top-dose-only effect, or another doubt; inactive = no such curve, though single readings can be large or run the other way
Target sequence (P15428 whole entry, looked up): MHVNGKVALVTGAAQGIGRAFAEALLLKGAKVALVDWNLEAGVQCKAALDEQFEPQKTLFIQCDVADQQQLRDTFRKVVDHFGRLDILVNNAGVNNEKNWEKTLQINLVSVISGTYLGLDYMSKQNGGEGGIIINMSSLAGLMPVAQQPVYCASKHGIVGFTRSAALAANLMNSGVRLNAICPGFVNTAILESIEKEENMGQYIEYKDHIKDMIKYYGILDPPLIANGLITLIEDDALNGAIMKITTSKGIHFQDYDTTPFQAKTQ
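20 nM HPGD preincubated 15 min at room temperature with compound in 50 mM Tris-HCl pH 8, 0.01% Tween 20. Started with 1 mM NAD+ and 30 uM prostaglandin E2; NADH fluorescence (360/450 nm) read 5 times over 30-s intervals, last minus first.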
ALDH1A1 inh: inhibitors of human aldehyde dehydrogenase 1A1 | P00352 | Purified ALDH1A1, NADH fluorescence, propionaldehyde substrate | Potency, µM (series often up to 75.3 µM), inactives show top-dose activity, negative = inhibition, most hits filed as inhibitors | 220,000 compounds, 7.3% hits; active = well fitted inhibition curve with a large enough effect, not every such curve was filed as active; inconclusive = small, poorly fitted or top-dose-only effect, or another doubt; inactive = no such curve, though single readings can be large or run the other way;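 note: plate controls were no enzyme wells and a reference inhibitor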
Target sequence (P00352 whole entry, looked up): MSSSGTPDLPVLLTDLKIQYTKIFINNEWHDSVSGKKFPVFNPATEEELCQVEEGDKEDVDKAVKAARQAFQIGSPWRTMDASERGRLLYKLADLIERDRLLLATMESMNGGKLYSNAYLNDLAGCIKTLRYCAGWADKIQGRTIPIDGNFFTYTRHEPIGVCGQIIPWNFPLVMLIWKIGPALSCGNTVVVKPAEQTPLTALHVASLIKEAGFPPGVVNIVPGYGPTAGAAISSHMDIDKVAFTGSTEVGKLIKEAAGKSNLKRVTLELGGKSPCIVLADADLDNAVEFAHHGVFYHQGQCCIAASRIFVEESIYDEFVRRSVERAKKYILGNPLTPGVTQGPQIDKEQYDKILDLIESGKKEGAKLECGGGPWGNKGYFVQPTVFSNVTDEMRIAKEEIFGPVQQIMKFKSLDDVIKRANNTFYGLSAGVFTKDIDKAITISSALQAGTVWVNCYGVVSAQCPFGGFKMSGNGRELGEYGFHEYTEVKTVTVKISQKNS
NPSR antagonist: antagonists of human neuropeptide S receptor cAMP signaling; Potency, µM (highest dose often 38.3 µM), without a hit: at the highest dose activity change, negative = inhibition, hits mostly inhibitors; 220,000 compounds, 1% hits; CHO-NPSR cells, cAMP TR-FRET, antagonist mode; note: nearly all actives have a fitted effect of over 50% in size
* marks the source's active call; other numbers are inactive results; [ ] = another dose, or the depositor's remark. Unless noted, calls come from the whole dose curve; as a rule, active = well fitted curve in the direction sought with a large enough effect; inconclusive = small, poorly fitted or top-dose-only effect, or another doubt; inactive = no such curve, though single readings can be large; an effect the other way counts as inactive or inconclusive. Unless noted, % is set by controls: 0 for no effect and ±100 for the full control effect; potency is the fitted concentration of half-maximal effect.

How did CC1=C(C(=O)Nc2ccccc2)C(c2ccccc2Cl)n2ncc(C(=O)Nc3cccc(C)c3)c2N1 (stereo unspecified) do in these assays?
Tau FP inhib: -12%; Tau ThT inhib: -10%; Tau fluor counter: -20%

How did O=C(c1cc(C(F)(F)F)cc(C(F)(F)F)c1)N1CCC[C@@]2(CCN(c3ccncc3)C2)C1 do in these assays?
HPGD inh: -3%; ALDH1A1 inh: 8%

Results for COc1ccc(CC(=O)N2CCCC(C)C2)cc1 (stereo unspecified) ?
Tau FP inhib: -1%; Tau ThT inhib: 1%; Tau fluor counter: 5%; HPGD inh: 28µM*; ALDH1A1 inh: -9%; NPSR antagonist: -14%[46.1 µM]

Results for O=C1C2C=CC=CC2=NC(=S)N1CCN1CCC(=C(c2ccc(F)cc2)c2ccc(F)cc2)CC1 (stereo unspecified) ?
Tau FP inhib: inconclusive; Tau ThT inhib: -14%; Tau fluor counter: inconclusive; HPGD inh: -23%; ALDH1A1 inh: -5%; NPSR antagonist: -17%[46.1 µM]

Results for c1ccc(Cn2nnnc2CN2CCN(c3ncccn3)CC2)cc1 ?
Tau FP inhib: -3%; Tau ThT inhib: -3%; Tau fluor counter: -4%; HPGD inh: -3%; ALDH1A1 inh: 11µM*; NPSR antagonist: -10%[46.1 µM]

Results for Oc1ccc(O)cc1 ?
Tau FP inhib: inconclusive; Tau ThT inhib: -18%; Tau fluor counter: -13%; HPGD inh: 7.9µM*; ALDH1A1 inh: -14%; NPSR antagonist: -8%[46.1 µM]

Results for CC(=O)Nc1nc(S(=O)(=O)c2ccc(C)cc2)c(Cl)s1 ?
Tau FP inhib: -14%; Tau ThT inhib: -18%; Tau fluor counter: -14%; HPGD inh: -21%; ALDH1A1 inh: 0%; NPSR antagonist: -11%[46.1 µM]

Results for Cc1cccc(OCC(=O)Nc2ccccc2C(F)(F)F)c1 ?
Tau FP inhib: -6%; Tau ThT inhib: -2%; Tau fluor counter: -2%; HPGD inh: 18µM*; ALDH1A1 inh: -4%; NPSR antagonist: -12%

What do the screens show for `COCCNc1nc(C)nc2c1nc(-c1ccccc1)n2CCCN1CCCCC1C` (stereo unspecified)?
Tau FP inhib: 2%; Tau ThT inhib: -6%; Tau fluor counter: -9%; HPGD inh: inconclusive; ALDH1A1 inh: inconclusive

Results for COc1ccc(Cc2nnc(SCC(=O)N3CCCC(C)C3)o2)cc1 (stereo unspecified) ?
Tau FP inhib: 5%; Tau ThT inhib: 6%; Tau fluor counter: 4%; ALDH1A1 inh: 0.89µM*; NPSR antagonist: -7%

Results for O=c1c(N2CCN(c3cccc(Cl)c3)CC2)csc2ccccc12 ?
Tau FP inhib: 11%; Tau ThT inhib: 10µM*; Tau fluor counter: -27%

Results for CC1(OC(=O)C2CCCC2)C(=O)C=C2C=C(c3ccsc3)N(Cc3ccco3)C=C2C1=O (stereo unspecified) ?
Tau FP inhib: -4%[11.6 µM]; Tau ThT inhib: inconclusive; Tau fluor counter: -14%[11.6 µM]; HPGD inh: -11%; ALDH1A1 inh: 3.5µM*; NPSR antagonist: -6%

What do the screens show for `CCOC(=O)c1cc(-c2ccccc2)n(-c2cccc(C(=O)Nc3cccc(F)c3)c2)c1C`?
Tau FP inhib: inconclusive; Tau ThT inhib: 0%; Tau fluor counter: -13%

Results for CC(=O)Nc1cccc(-c2csc(Nc3ccc(C)cn3)n2)c1 ?
Tau FP inhib: 14%; Tau ThT inhib: inconclusive; Tau fluor counter: 14µM*[quencher]; HPGD inh: -25%; ALDH1A1 inh: 10%; NPSR antagonist: 13%

Results for CCCc1c(O)nc(SC2CC(=O)N(c3ccc(OC)cc3)C2=O)[nH]c1=O (stereo unspecified) ?
Tau FP inhib: 0%; Tau ThT inhib: -3%; Tau fluor counter: -8%; NPSR antagonist: 12%

What do the screens show for `O[C@H](CN1CCN(c2cccc(Cl)c2)CC1)C(c1ccccc1)c1ccccc1`?
Tau FP inhib: 6%; Tau ThT inhib: inconclusive; Tau fluor counter: inconclusive; HPGD inh: -9%; ALDH1A1 inh: -10%

What do the screens show for `CCOc1ccc(NC(=O)Cn2c(=O)nc(-c3ccccc3)c3ccccc32)cc1`?
Tau FP inhib: -3%; Tau ThT inhib: 5%; Tau fluor counter: -1%

How did CN(C)CC(C)(C)CNC(=O)c1ccc(-n2c(=O)c(=O)[nH]c3ccccc32)cc1 do in these assays?
HPGD inh: -10%; ALDH1A1 inh: -1%

What do the screens show for `CCN1CCN(c2cc(C)c3cc(NC(=O)c4cccs4)ccc3n2)CC1`?
Tau FP inhib: 12%; Tau ThT inhib: inconclusive; Tau fluor counter: inconclusive; NPSR antagonist: -1%

What do the screens show for `CNc1cc(N2CCCC2)ccc1[N+](=O)[O-]`?
Tau FP inhib: -7%; Tau ThT inhib: inconclusive; Tau fluor counter: 5%; ALDH1A1 inh: 7%; NPSR antagonist: -7%

What do the screens show for `Cc1ccc(C(=O)NCCCNc2ccccc2[N+](=O)[O-])cc1`?
Tau FP inhib: 2%; Tau ThT inhib: 9%; Tau fluor counter: 9%; ALDH1A1 inh: 2.2µM*; NPSR antagonist: -17%

How did CCCNC(=O)OC[C@@H]1O[C@H](CCO/N=C(\C)CCN2CCc3nc(-c4ccccc4)c(-c4ccccc4)cc3C2)C=C[C@@H]1Oc1ccc(OC)cc1 do in these assays?
Tau FP inhib: -13%[11.6 µM]; Tau ThT inhib: -8%[11.5 µM]; Tau fluor counter: -11%[11.6 µM]; ALDH1A1 inh: 2%[13.5 µM]

Results for CCOc1ccc(-n2c(SCC(=O)c3c(N)n(C)c(=O)n(C)c3=O)nnc2-c2cccnc2)cc1 ?
Tau FP inhib: -9%; Tau ThT inhib: 2%; Tau fluor counter: -1%; HPGD inh: -6%; ALDH1A1 inh: 12%; NPSR antagonist: 9%

How did COc1ccc(C(=O)NNc2ccccc2)cc1 do in these assays?
Tau FP inhib: -8%; Tau ThT inhib: -11%; Tau fluor counter: 4%; HPGD inh: -18%; ALDH1A1 inh: 28µM*; NPSR antagonist: 17%

Results for Cc1ccc(NCCC(=O)c2cccs2)cc1 ?
Tau FP inhib: 10%; Tau ThT inhib: -16%; Tau fluor counter: -15%; ALDH1A1 inh: 0.89µM*; NPSR antagonist: -7%

How did Oc1ccccc1-c1nc(NCc2cccnc2)c2ccccc2n1 do in these assays?
Tau FP inhib: inconclusive; Tau ThT inhib: -15%; Tau fluor counter: inconclusive; NPSR antagonist: inconclusive

Results for CCOC(=O)c1ccccc1NC(=O)CN1CCCN(Cc2cccc(Cl)c2)S1(=O)=O ?
Tau FP inhib: 7%; Tau ThT inhib: 4%; Tau fluor counter: -10%
